High-throughput results (PubChem)
IL1B secr inh – blocks inflammasome-driven IL-1 beta release; THP-1 LPS/ATP IL-1B secretion, AlphaLISA, 16 h; active compounds read low; AID 743279; activity change, % at 57.5 µM; 4.7% of 360,000 active; in the data active = activity change below about -50%; inconclusive = mostly about -30% to -49%
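Secreted IL-1B measured by AlphaLISA bead assay after 16 h compound exposure of THP-1 cells; compounds (final up to 57.5 uM) added 1 h before LPS (250 ng/mL) and ATP (1.25 mM) stimulation; lower signal means less secretion.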
HT1080NT lethal – kills 2HG-producing HT-1080-NT fibrosarcoma cells; 1.6% of 360,000 active; AID 686970; Potency, µM (highest dose often 46.1 µM), most hits filed as cytotoxic; HT-1080-NT fibrosarcoma viability, CellTiter-Glo ATP luminescence, 48 h;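 also: NT is the 2HG producing partner of a matched IDH1 knockdown line; nearly all actives have a fitted effect of over 55% in size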
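Compounds were tested in concentration-response format on HT-1080-NT cells for 48 hours at 37 degrees C. Cell viability came from CellTiter-Glo luminescence; curves were classified by r2, response magnitude and activity.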
TDP1 cell noCPT – qHTS for Inhibitors of human tyrosyl-DNA phosphodiesterase 1 (TDP1): qHTS in cells in absence of CPT; DT40 Tdp1-/- hTDP1 cells, no CPT, ATP luminescence, 48 h; Potency, µM (doses to about 46.2 µM), most hits filed as inhibitors; 15% of 420,000 active; AID 686978, 2013; also: nearly all actives have a fitted effect of over 55% in size
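A cellular qHTS used chicken DT40 cells lacking endogenous Tdp1 but carrying stably transfected human TDP1. Compounds were applied without camptothecin, and cell growth kinetics were judged by ATP-dependent luminescence after ≥48 hr.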
HT1080 IDH1KD tx – toxicity to HT-1080 IDH1 knockdown cells (counter line). HT-1080 IDH1 knockdown viability, ATP luminescence, 48 h. Potency, µM (top dose mostly 46.1 µM), usual class: cytotoxic. 2% of 360,000 active
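Assay cells: HT-1080 with IDH1 knockdown, 750 per well, RPMI/5% FBS. Exposure: 48 h at 37 °C following 2 h pre-incubation. Read: CellTiter-Glo luminescence; fitted concentration-response, curve class assigned.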
TDP1 cell CPT – growth inhibition of DT40 Tdp1-/-;hTDP1 cells with camptothecin (screen for TDP1 inhibitors); chicken DT40 Tdp1-/-;hTDP1 cells + 20 nM CPT, ATP luminescence, 48 h; Potency, µM (series often up to 46.2 µM), hits mostly inhibitors; 12% of 420,000 active; AID 686979; also: nearly all actives have a fitted effect of over 55% in size
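Chicken DT40 Tdp1-/- cells stably complemented with human TDP1 were seeded at 400 cells/well in medium containing 20 nM camptothecin, exposed to pin-transferred compounds, and grown at 37 °C for at least 48 hr. Viability was read as ATP luminescence.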
Each line names hits and unclear results; the compound was inactive in the other large screens. Compounds with a hit are over-represented: about 19% of the library has one in this group of screens. Unless noted, calls follow the shape of the dose curve; as a rule, active = well fitted curve in the direction sought with a large enough effect; inconclusive = small, poorly fitted or top-dose-only effect, or another doubt; inactive = no such curve, though single readings can be large; an effect the other way counts as inactive or inconclusive.

COc1cc(/C=C(\C#N)c2nc3ccccc3[nH]2)cc(Br)c1OCc1ccccc1	HT1080NT lethal inconclusive, TDP1 cell noCPT 21µM, HT1080 IDH1KD tx inconclusive, TDP1 cell CPT 18µM
COc1cc2c(cc1OC)C(C(=O)c1ccc(OC)c(OC)c1O)=NCC2	none (no result: IL1B secr inh, HT1080NT lethal, HT1080 IDH1KD tx)
O=C(/C=C/c1ccc([N+](=O)[O-])cc1)Nc1ncc([N+](=O)[O-])s1	IL1B secr inh -77.6, HT1080NT lethal inconclusive, TDP1 cell noCPT 8.2µM, HT1080 IDH1KD tx inconclusive, TDP1 cell CPT 5.8µM
Cc1ccc(Cc2c(-c3cccc(Cl)c3)nc3ccc(Cl)cn23)cc1	TDP1 cell noCPT inconclusive, TDP1 cell CPT inconclusive
CCCNC(=O)CSc1nc2ccc(OCC)cc2s1	none
Cc1cccc(C(=O)N2[C@@H](C(C)C)COc3cc(Br)ccc3S2(=O)=O)c1	HT1080NT lethal inconclusive, TDP1 cell noCPT inconclusive, HT1080 IDH1KD tx inconclusive, TDP1 cell CPT inconclusive
CC(C)(C)NC(=O)NC(=O)CN1C(=O)NC(c2ccccc2)(c2ccccc2)C1=O	IL1B secr inh inconclusive, TDP1 cell noCPT 26µM, TDP1 cell CPT inconclusive
Cc1ccc(C(=O)N2c3ccccc3N(Cc3ccccc3)C(=O)C2(C)C)cc1	IL1B secr inh -68, TDP1 cell noCPT 20µM, HT1080 IDH1KD tx inconclusive, TDP1 cell CPT 15µM
Cc1ccc(NC(=O)C2(NC(=O)c3ccccn3)CCCCC2)cc1Br	TDP1 cell noCPT inconclusive, TDP1 cell CPT 21µM
Cc1cc(C)n(-c2nc3ccccc3c(=O)n2OCC(=O)Nc2c(C)cccc2C)n1	TDP1 cell noCPT 18µM, TDP1 cell CPT inconclusive
COc1ccc(NC(=O)c2c(NC(=O)CNCC(C)C)sc3c2CCC3)c(OC)c1	TDP1 cell noCPT 6.51µM, HT1080 IDH1KD tx inconclusive, TDP1 cell CPT 4.11µM
COC(=O)C(NC(=O)c1ccc(Cl)cc1)(Nc1nc(C)cs1)C(F)(F)F (stereo not given)	TDP1 cell CPT inconclusive
C=C1CC2C3CCC4=CC(=O)C=C[C@]4(C)[C@@]3(F)[C@@H](O)C[C@]2(C)[C@@]1(O)C(=O)COC(C)=O (stereo not given in full)	none (no result: IL1B secr inh, HT1080NT lethal, HT1080 IDH1KD tx)
COc1ccccc1N1CCN(CCN(C(=O)C2CCCCC2)c2ccccn2)CC1	TDP1 cell noCPT 23.1µM, TDP1 cell CPT inconclusive
O=C(COc1ccc(Nc2ccccc2)cc1)Nc1ccncc1	IL1B secr inh inconclusive, TDP1 cell noCPT 16µM, TDP1 cell CPT inconclusive
COc1ccc(OC)c(NC(=O)[C@H](CSCc2ccccc2)N2Cc3ccccc3C2=O)c1	TDP1 cell noCPT inconclusive, TDP1 cell CPT 21µM (no result: IL1B secr inh, HT1080NT lethal, HT1080 IDH1KD tx)
CC(C)CC1Nc2ccc(C(=O)NCCCN3CCOCC3)cc2NC1=O (stereo not given)	TDP1 cell noCPT 16.4µM, TDP1 cell CPT 25.9µM
CN(Cc1cccc(F)c1)C(=O)Cc1ccc(S(=O)(=O)N2CCOCC2)s1	TDP1 cell noCPT inconclusive
Cc1cccc(NC(=O)c2nc[nH]c2C(=O)N[C@H](C)CO)c1	none
CCOC(=O)c1ccccc1NC(=O)COc1coc(CN2CCc3ccccc32)cc1=O	TDP1 cell noCPT inconclusive, TDP1 cell CPT inconclusive
CC(C)(C)c1cccc(S(=O)(=O)N2CCN(c3nc(-c4cccs4)nc4ccccc34)CC2)c1	TDP1 cell noCPT inconclusive, TDP1 cell CPT inconclusive (no result: IL1B secr inh)
CCN1CCN(Cc2ccc(NC(=O)c3cc(NC(=O)c4nccnc4N)cc(OC)c3)cc2C(F)(F)F)CC1	IL1B secr inh inconclusive, TDP1 cell noCPT inconclusive, TDP1 cell CPT inconclusive
CC(=O)CSc1nnc2c3ccccc3nc(C(C)(C)C)n12	none
O=C(CSc1cn(CCNC(=O)c2cccs2)c2ccccc12)NCc1ccccc1	TDP1 cell noCPT inconclusive
CC(C)Nc1ncnc2c1ncn2[C@H]1CN(CCN2CCOCC2)C[C@@H](CO)O1	HT1080NT lethal inconclusive, HT1080 IDH1KD tx inconclusive
CCC(C)(C)C1CCc2[nH]nc(C(=O)NC3CCCC3)c2C1 (stereo not given)	IL1B secr inh inconclusive, TDP1 cell noCPT inconclusive, TDP1 cell CPT 16µM
Cc1onc(-c2c(F)cccc2Cl)c1C(=O)N1CCOC12CCCCC2	none
CCCNC(=O)N(C)C[C@H]1Oc2ncc(Br)cc2C(=O)N([C@H](C)CO)C[C@H]1C	none
CCC1(C)Cc2ccccc2-c2nc(NCCCO)n(C)c(=O)c21 (stereo not given)	TDP1 cell noCPT inconclusive, TDP1 cell CPT inconclusive
Cn1c(SCC(=O)NCC2CCCO2)ncc(C(=O)Nc2ccc(Cl)cc2)c1=O (stereo not given)	TDP1 cell noCPT 9.2µM, TDP1 cell CPT 7.3µM
O=C(N/N=C/c1ccccn1)c1cccc(S(=O)(=O)N2CCCC2)c1	none
O=C1C=C(Nc2ccc(Cl)cc2)CC(c2ccccc2)C1 (stereo not given)	HT1080NT lethal 12µM, TDP1 cell noCPT 12µM, HT1080 IDH1KD tx 9.2µM, TDP1 cell CPT 21µM
CCOC(=O)c1cc2c(ccn2C)n1Cc1cc(C)ccc1C	TDP1 cell noCPT inconclusive, TDP1 cell CPT inconclusive
COCc1nnc(NC(=O)c2cc(OC)c(OC)c(OC)c2)s1	none (no result: IL1B secr inh, HT1080NT lethal, HT1080 IDH1KD tx)
O=S(=O)(c1ccc(OCC2CO2)cc1)c1ccc(OCC2CO2)cc1 (stereo not given)	HT1080NT lethal inconclusive, TDP1 cell noCPT 2.06µM, TDP1 cell CPT 1.84µM
COC(=O)c1cc(=O)nc(NN=C2c3ccccc3-c3ccccc32)s1	HT1080NT lethal inconclusive, TDP1 cell noCPT inconclusive, HT1080 IDH1KD tx inconclusive, TDP1 cell CPT 23.1µM
CCOC(=O)[C@]12CCCC=C1N(Cc1ccccc1)C(=O)[C@H](CC(=O)N1CCC(c3ccccc3)CC1)C2	HT1080NT lethal inconclusive, TDP1 cell noCPT inconclusive, TDP1 cell CPT 16µM
CC1(C)Cc2ccccc2-c2nc(NCCO)n(-c3ccccc3)c(=O)c21	TDP1 cell noCPT 18.4µM, TDP1 cell CPT 18.4µM
CC(C)N1C[C@@H](Sc2ccccn2)C[C@H]1C(=O)Nc1ccc2c(c1)Nc1ccccc1CC2	none (no result: IL1B secr inh, HT1080NT lethal, HT1080 IDH1KD tx)
Cc1cc(NC(=O)CN(C)S(=O)(=O)c2ccc3c(c2)CCC(=O)N3)ccc1Br	TDP1 cell noCPT 20.6µM, TDP1 cell CPT 29.1µM (no result: IL1B secr inh, HT1080NT lethal, HT1080 IDH1KD tx)
